# Reference: the supplement of paper PMC10037445
# Whole data set: some 2,900 compounds, median “NF-kB SEAP reporter activity, fold change vs agonist alone” near 0.99, cut for the highest 2% near 2.6. Only a selection was taken, and the highest values are over-represented in it overall.
# Legend:
# [1] = tested on: RAW-Dual; test: NF-kB SEAP reporter activity, fold change vs agonist alone; higher = enhanced NF-kB activity
# Procedure, shortened: (§1)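 Cytotoxic wells were those whose IncuCyte confluency was below 70% of agonist controls in both mask sets. The cells were RAW-Dual macrophages at 50,000 cells/well in DMEM on 384-well plates, dosed with 50 nL of library stock by pin tool, stimulated with a PRR agonist 1 h later, and kept at 37 °C, 5% CO2 for 20 hours. IRF and NF-κB reporter activity, as fold change over agonist-alone wells, came from supernatant read by QuantiLuc luminescence and QuantiBlue absorbance, respectively.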
# [2] = tested on: RAW-Dual; test: NF-kB SEAP reporter activity, fold change vs agonist alone; cytotoxicity flag (confluency mask): cytotoxic (confluency <70% of control); higher = enhanced NF-kB activity
# Procedure, shortened: as §1
# [3] = tested on: RAW-Dual; test: NF-kB SEAP reporter activity, fold change vs agonist alone; cytotoxicity flag (confluency mask): not cytotoxic; higher = enhanced NF-kB activity
# Procedure, shortened: as §1
# [4] = library stock concentration (final ~1000-fold dilution): 10 mM, cytotoxicity flag (confluency mask): cytotoxic (confluency <70% of control), agonist: Imiquimod (TLR7) […]
# [5] = library stock concentration (final ~1000-fold dilution): 10 mM, cytotoxicity flag (confluency mask): cytotoxic (confluency <70% of control), agonist: MPLA (TLR4) […]
# [6] = agonist: ODN 1826 (TLR9) 0.5 ug/mL
# [7] = agonist: Pam2CSK4 (TLR2/6) 0.1 ug/mL
# [8] = agonist: Pam3CSK4 (TLR2/1) 0.1 ug/mL
# [9] = library stock concentration (final ~1000-fold dilution): 10 mM, cytotoxicity flag (confluency mask): not cytotoxic, agonist: MPLA (TLR4) […]
# [10] = library stock concentration (final ~1000-fold dilution): 10 mM, cytotoxicity flag (confluency mask): not cytotoxic, agonist: Imiquimod (TLR7) […]
structure (smiles),measurement,setting,value
CC(C)(C)c1nc(-c2ccc(NC(=O)Nc3cccc(C(F)(F)F)c3)c3ccccc23)c2c(N)nccn12,NF-kB SEAP reporter activity,[1]; [4],0.139
same,NF-kB SEAP reporter activity,[1]; [5],0.252
CC(C)(C)c1nc(-c2ccc(NC(=O)Nc3cccc(C(F)(F)F)c3)c3ccccc23)c2c(N)nccn12 (library stock concentration (final ~1000-fold dilution): 10 mM),NF-kB SEAP reporter activity,[2]; agonist: LPS (TLR4) 0.1 ug/mL,0.488
same,NF-kB SEAP reporter activity,[2]; [6],0.163
same,NF-kB SEAP reporter activity,[2]; [7],0.0888
same,NF-kB SEAP reporter activity,[2]; [8],0.136
CNC(=O)c1cc(Oc2ccc(NC(=O)Nc3ccc(Cl)c(C(F)(F)F)c3)c(F)c2)ccn1.O,NF-kB SEAP reporter activity,[1]; [9],1.58
CNC(=O)c1cc(Oc2ccc(NC(=O)Nc3ccc(Cl)c(C(F)(F)F)c3)c(F)c2)ccn1.O (library stock concentration (final ~1000-fold dilution): 10 mM),NF-kB SEAP reporter activity,[3]; agonist: LPS (TLR4) 0.1 ug/mL,0.727
same,NF-kB SEAP reporter activity,[3]; [6],0.502
same,NF-kB SEAP reporter activity,[3]; [7],0.166
same,NF-kB SEAP reporter activity,[3]; [8],0.205
Cc1[nH]c(C=C2C(=O)Nc3ccc(F)cc32)c(C)c1C(=O)NCCN1CCCC1 (library stock concentration (final ~1000-fold dilution): 2 mM),NF-kB SEAP reporter activity,[3]; agonist: LPS (TLR4) 0.1 ug/mL,1.04
same,NF-kB SEAP reporter activity,[3]; [6],0.183
same,NF-kB SEAP reporter activity,[3]; [7],0.266
same,NF-kB SEAP reporter activity,[3]; [8],0.414
COc1ccc2[nH]cc(C=C3C(=O)Nc4ccc(NC(=O)CCN5CCCCC5)cc43)c2c1,NF-kB SEAP reporter activity,[1]; [4],1.4
same,NF-kB SEAP reporter activity,[1]; [5],2
CCS(=O)(=O)Nc1ccc2c(c1)/C(=C(/Nc1ccc(CN3CCCCC3)cc1)c1ccccc1)C(=O)N2,NF-kB SEAP reporter activity,[1]; [4],0.214
same,NF-kB SEAP reporter activity,[1]; [5],0.227
COc1ccc2[nH]cc(C=C3C(=O)Nc4ccc(NC(=O)CCN5CCCCC5)cc43)c2c1 (library stock concentration (final ~1000-fold dilution): 10 mM),NF-kB SEAP reporter activity,[2]; agonist: LPS (TLR4) 0.1 ug/mL,4.16
same,NF-kB SEAP reporter activity,[2]; [6],0.42
same,NF-kB SEAP reporter activity,[2]; [7],1.36
same,NF-kB SEAP reporter activity,[2]; [8],2.01
Cc1[nH]c(C=C2C(=O)Nc3ccc(F)cc32)c(C)c1C(=O)NCCN1CCCC1,NF-kB SEAP reporter activity,"[1]; library stock concentration (final ~1000-fold dilution): 2 mM, cytotoxicity flag (confluency mask): not cytotoxic, agonist: MPLA (TLR4) […]",0.63
CCS(=O)(=O)Nc1ccc2c(c1)/C(=C(/Nc1ccc(CN3CCCCC3)cc1)c1ccccc1)C(=O)N2 (library stock concentration (final ~1000-fold dilution): 10 mM),NF-kB SEAP reporter activity,[2]; agonist: LPS (TLR4) 0.1 ug/mL,0.196
same,NF-kB SEAP reporter activity,[2]; [6],0.197
same,NF-kB SEAP reporter activity,[2]; [7],0.0873
same,NF-kB SEAP reporter activity,[2]; [8],0.163
CO[C@H](c1c(NC(=O)Nc2cnc(-n3nccn3)c(Cl)c2)cnc2cc(Cl)nn12)[C@@H](C)OC,NF-kB SEAP reporter activity,[1]; [10],0.986
same,NF-kB SEAP reporter activity,[1]; [9],0.994
CO[C@H](c1c(NC(=O)Nc2cnc(-n3nccn3)c(Cl)c2)cnc2cc(Cl)nn12)[C@@H](C)OC (library stock concentration (final ~1000-fold dilution): 10 mM),NF-kB SEAP reporter activity,[3]; agonist: LPS (TLR4) 0.1 ug/mL,1.37
same,NF-kB SEAP reporter activity,[3]; [6],0.862
same,NF-kB SEAP reporter activity,[3]; [7],0.76
same,NF-kB SEAP reporter activity,[3]; [8],0.777
C=Cc1c(C)c2cc3nc(cc4[nH]c(cc5nc(cc1[nH]2)C(C)=C5CCC(=O)O)c(CCC(=O)OC)c4C)C1(C)C3=CC=C(C(=O)OC)C1C(=O)OC (stereo not given) (library stock concentration (final ~1000-fold dilution): 10 mM),NF-kB SEAP reporter activity,[2]; agonist: LPS (TLR4) 0.1 ug/mL,0.243
same,NF-kB SEAP reporter activity,[2]; [6],0.233
same,NF-kB SEAP reporter activity,[2]; [7],0.193
same,NF-kB SEAP reporter activity,[2]; [8],0.191
C=Cc1c(C)c2cc3nc(cc4[nH]c(cc5nc(cc1[nH]2)C(C)=C5CCC(=O)O)c(CCC(=O)OC)c4C)C1(C)C3=CC=C(C(=O)OC)C1C(=O)OC (stereo not given),NF-kB SEAP reporter activity,[1]; [4],0.297
same,NF-kB SEAP reporter activity,[1]; [5],0.349
CNC(=O)c1cccc(-c2ccc3c(N4CCOCC4C)nc(N4CCOCC4C)nc3n2)c1 (stereo not given) (library stock concentration (final ~1000-fold dilution): 10 mM),NF-kB SEAP reporter activity,[3]; agonist: LPS (TLR4) 0.1 ug/mL,1.11
same,NF-kB SEAP reporter activity,[3]; [6],0.489
same,NF-kB SEAP reporter activity,[3]; [7],0.376
same,NF-kB SEAP reporter activity,[3]; [8],0.57
CNC(=O)c1cccc(-c2ccc3c(N4CCOCC4C)nc(N4CCOCC4C)nc3n2)c1 (stereo not given),NF-kB SEAP reporter activity,[1]; [10],1.13
same,NF-kB SEAP reporter activity,[1]; [9],1.22
Oc1c(Cl)cc(Cl)cc1Sc1cc(Cl)cc(Cl)c1O (library stock concentration (final ~1000-fold dilution): 10 mM),NF-kB SEAP reporter activity,[2]; agonist: LPS (TLR4) 0.1 ug/mL,3.19
same,NF-kB SEAP reporter activity,[2]; [6],1.08
same,NF-kB SEAP reporter activity,[2]; [7],0.362
same,NF-kB SEAP reporter activity,[2]; [8],0.801
Oc1c(Cl)cc(Cl)cc1Sc1cc(Cl)cc(Cl)c1O,NF-kB SEAP reporter activity,[1]; [4],1.81
same,NF-kB SEAP reporter activity,[1]; [5],1.6
CCC1(O)C(=O)OCc2c1cc1n(c2=O)Cc2cc3cc(O)ccc3nc2-1 (stereo not given),NF-kB SEAP reporter activity,[1]; [4],2.34
same,NF-kB SEAP reporter activity,[1]; [5],2
same,NF-kB SEAP reporter activity,[1]; [10],0.896
same,NF-kB SEAP reporter activity,[1]; [9],0.856
CCC1(O)C(=O)OCc2c1cc1n(c2=O)Cc2cc3c(CN(C)C)c(O)ccc3nc2-1.Cl (stereo not given) (library stock concentration (final ~1000-fold dilution): 10 mM),NF-kB SEAP reporter activity,[2]; agonist: LPS (TLR4) 0.1 ug/mL,2.73
same,NF-kB SEAP reporter activity,[2]; [6],2.71
same,NF-kB SEAP reporter activity,[2]; [7],0.868
same,NF-kB SEAP reporter activity,[2]; [8],1.35
CCC1(O)C(=O)OCc2c1cc1n(c2=O)Cc2cc3c(CN(C)C)c(O)ccc3nc2-1.Cl (stereo not given),NF-kB SEAP reporter activity,[1]; [4],2.3
same,NF-kB SEAP reporter activity,[1]; [5],2.16
CCC1(O)C(=O)OCc2c1cc1n(c2=O)Cc2cc3c(CN(C)C)c(O)ccc3nc2-1 (stereo not given) (library stock concentration (final ~1000-fold dilution): 10 mM),NF-kB SEAP reporter activity,[3]; agonist: LPS (TLR4) 0.1 ug/mL,2.01
same,NF-kB SEAP reporter activity,[3]; [6],1.59
same,NF-kB SEAP reporter activity,[3]; [7],0.849
same,NF-kB SEAP reporter activity,[3]; [8],1.27
CCC1(O)C(=O)OCc2c1cc1n(c2=O)Cc2cc3c(CN(C)C)c(O)ccc3nc2-1 (stereo not given),NF-kB SEAP reporter activity,[1]; [10],1.46
same,NF-kB SEAP reporter activity,[1]; [9],1.93
CCC1(O)C(=O)OCc2c1cc1n(c2=O)Cc2cc3cc(O)ccc3nc2-1 (stereo not given) (library stock concentration (final ~1000-fold dilution): 10 mM),NF-kB SEAP reporter activity,[3]; agonist: LPS (TLR4) 0.1 ug/mL,1.08
same,NF-kB SEAP reporter activity,[3]; [6],0.937
same,NF-kB SEAP reporter activity,[3]; [7],1.07
same,NF-kB SEAP reporter activity,[3]; [8],1.14
same,NF-kB SEAP reporter activity,[2]; agonist: LPS (TLR4) 0.1 ug/mL,1.9
same,NF-kB SEAP reporter activity,[2]; [6],2.17
same,NF-kB SEAP reporter activity,[2]; [7],1.03
same,NF-kB SEAP reporter activity,[2]; [8],1.5
Cc1nnc(C(C)C)n1C1CC2CCC(C1)N2CCC(NC(=O)C1CCC(F)(F)CC1)c1ccccc1 (stereo not given),NF-kB SEAP reporter activity,[1]; [10],0.968
same,NF-kB SEAP reporter activity,[1]; [9],1
Cc1nnc(C(C)C)n1C1CC2CCC(C1)N2CCC(NC(=O)C1CCC(F)(F)CC1)c1ccccc1 (stereo not given) (library stock concentration (final ~1000-fold dilution): 10 mM),NF-kB SEAP reporter activity,[3]; agonist: LPS (TLR4) 0.1 ug/mL,0.973
same,NF-kB SEAP reporter activity,[3]; [6],1.04
same,NF-kB SEAP reporter activity,[3]; [7],1.06
same,NF-kB SEAP reporter activity,[3]; [8],1.11
O=C(NC(NC(=S)Nc1ccc(F)c([N+](=O)[O-])c1)C(Cl)(Cl)Cl)C(c1ccccc1)c1ccccc1 (stereo not given) (library stock concentration (final ~1000-fold dilution): 10 mM),NF-kB SEAP reporter activity,[2]; agonist: LPS (TLR4) 0.1 ug/mL,0.182
same,NF-kB SEAP reporter activity,[2]; [6],0.493
same,NF-kB SEAP reporter activity,[2]; [7],0.146
same,NF-kB SEAP reporter activity,[2]; [8],0.135
O=C(/C=C/c1ccccc1)NC(NC(=S)Nc1cccc2cccnc12)C(Cl)(Cl)Cl (stereo not given),NF-kB SEAP reporter activity,[1]; [10],0.628
same,NF-kB SEAP reporter activity,[1]; [9],0.833
O=C(/C=C/c1ccccc1)NC(NC(=S)Nc1ccc(Cl)cc1)C(Cl)(Cl)Cl (stereo not given),NF-kB SEAP reporter activity,[1]; [4],1.03
same,NF-kB SEAP reporter activity,[1]; [5],2.18
O=C(/C=C/c1ccccc1)NC(NC(=S)Nc1ccc(Cl)cc1)C(Cl)(Cl)Cl (stereo not given) (library stock concentration (final ~1000-fold dilution): 10 mM),NF-kB SEAP reporter activity,[2]; agonist: LPS (TLR4) 0.1 ug/mL,2.64
same,NF-kB SEAP reporter activity,[2]; [6],1.22
same,NF-kB SEAP reporter activity,[2]; [7],0.494
same,NF-kB SEAP reporter activity,[2]; [8],0.809
O=C(NC(NC(=S)Nc1ccc(F)c([N+](=O)[O-])c1)C(Cl)(Cl)Cl)C(c1ccccc1)c1ccccc1 (stereo not given),NF-kB SEAP reporter activity,[1]; [4],0.707
same,NF-kB SEAP reporter activity,[1]; [5],0.521
O=C(/C=C/c1ccccc1)NC(NC(=S)Nc1cccc2cccnc12)C(Cl)(Cl)Cl (stereo not given) (library stock concentration (final ~1000-fold dilution): 10 mM),NF-kB SEAP reporter activity,[3]; agonist: LPS (TLR4) 0.1 ug/mL,0.779
same,NF-kB SEAP reporter activity,[3]; [6],0.429
same,NF-kB SEAP reporter activity,[3]; [7],0.288
same,NF-kB SEAP reporter activity,[3]; [8],0.388
